Our source for the Potency values is PubChem BioAssay (NCATS).

Structures are written as SMILES. Results filed as inconclusive are left out. Where a call stands in place of a potency, no number is given. Active and inactive are the calls of the source. Calls come from the whole dose curve; as a rule, active = well fitted cell-killing curve with a large enough effect; inconclusive = small, poorly fitted or top-dose-only effect; inactive = flat fitted curve, though single readings scatter. Bridge positions count the residues as written; N and C are the ends. Square brackets hold non-standard residues; d marks the D form. Side chains are listed from the residue outwards. Peptide text beside a SMILES is read from it. * marks the point of attachment. Phg(4-OMe) = COc1ccc([C@H](N)C(=O)O)cc1; d(aIle) = CC[C@H](C)[C@@H](N)C(=O)O; d(aThr) = C[C@@H](O)[C@@H](N)C(=O)O; NMeF = CN[C@@H](Cc1ccccc1)C(=O)O; Isobutyryl = CC(C)C(=O)*
Potency is the fitted concentration of half-maximal effect.

A short description of the assay: Vero-766 cells viability qHTS against the NCATS CANVASS Library: Counterscreen for Zika virus inhibition assay (AID 1347394). Note: nearly all actives have a fitted effect of over 60% in size. Particulars: Vero 766 viability, CellTiter-Glo luminescence, 72 h; series mostly up to 46.1 µM. In a few lines: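 Uninfected Vero 766 (African green monkey) cells, 1000/well, attached overnight, then exposed 72 h at 37C to compounds (11-point qHTS). Viability read by CellTiter-Glo luminescence; media-only wells served as 100% inhibition.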
(In general: qHTS replaces the single test concentration by a dilution series.)
Consider `C=C1CC[C@@H](Br)C(C)(C)[C@]12CC=C(C)C(=O)C2`, for which the Potency entry is “inactive”.

Turning to `C=CC(CCCCC)C1C(=O)NC(=O)C1C(=O)C1C(/C=C/C)C=CC2CC(C(=O)O)CC(C)C21` (stereo not drawn), the Potency was 23.4 µM (active).

On to `COc1cc(/C=C/C(=O)OC[C@@H](Cc2ccc(O)c(OC)c2)[C@@H](COC(=O)/C=C/c2ccc(O)c(OC)c2)Cc2ccc(O)c(OC)c2)ccc1O`, for which the Potency is 7.41 µM (active).

In the case of `C=C[C@@]1(C)CC[C@@H]([C@H](C)C(=O)/C=C/C(C)(C)O)O1`, the Potency result was “inactive”.

`O=C1CC2OCC=C3CN4C5CC3C2[C@@H]2N1c1ccccc1[C@]52C[C@@H]4C1=C[C@H]2C3CC4N(CC[C@@]45c4ccccc4N(C1=O)[C@@H]25)C/C3=C/CO` (stereo partly drawn): the Potency entry was “inactive”.

For `C=C1CC[C@@H](O[C@H]2C[C@@](O)([C@H](C)NC(=O)c3[nH]c(C)c(Cl)c3Cl)[C@H](O)[C@@H](C)O2)[C@@H]2C=C[C@H](C)C(/C(O)=C3/C(=O)[C@H](C(C)C)N([C@@H]4O[C@H](C)[C@H](OC(N)=O)[C@H](OC(C)=O)[C@@H]4OC)C3=O)[C@@H]12` (stereo partly drawn), the Potency result was “inactive”.

`CC[C@H](C)[C@H]1NC(=O)[C@@H](NC(=O)C(C)C)[C@@H](C)OC(=O)[C@H](COC(=O)CNC(C)=O)NC(=O)[C@@H]([C@@H](C)O)NC(=O)[C@H](Cc2ccccc2)N(C)C(=O)[C@H](c2ccc(OC)cc2)NC1=O` (Isobutyryl-T[d(aIle)][Phg(4-OMe)][NMeF][d(aThr)]S([Gly-Ac]); ester 1-C): the Potency result is “inactive”.

With `C=C(C)CC[C@H](Cc1c(O)cc(O)c2c1O[C@H](c1ccc(O)cc1)CC2=O)C(=C)C`, the Potency is 18.6 µM (active).
